Records with an inconclusive call do not appear. A call without a number means that no potency is given here. Calls of active or inactive are those of the source. Calls come from the whole dose curve; as a rule, active = well fitted inhibition curve with a large enough effect; inconclusive = small, poorly fitted or top-dose-only effect; inactive = flat fitted curve, though single readings scatter.
Molecular target: Calcium and integrin-binding protein 1 (Homo sapiens) (UniProt Q99828)
Assay: Primary qHTS for Identification of Calcium Integrin Binding Protein 1 (CIB1) Competitor (AID 1508620);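 note: GST tagged CIB1 binding a fluorescein labelled alphaIIb integrin peptide tracer; top concentration of the series differs between compounds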
Outline: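 CIB1-GST (1 uM final) and compound incubated 15 min at room temperature before adding FITC-alphaIIb peptide tracer (100 nM final). Competition for binding read by fluorescence polarization (ex 480, em 540) after another 15 min at room temperature.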

Sequence of Calcium and integrin-binding protein 1 (Homo sapiens) (Q99828 whole entry, looked up): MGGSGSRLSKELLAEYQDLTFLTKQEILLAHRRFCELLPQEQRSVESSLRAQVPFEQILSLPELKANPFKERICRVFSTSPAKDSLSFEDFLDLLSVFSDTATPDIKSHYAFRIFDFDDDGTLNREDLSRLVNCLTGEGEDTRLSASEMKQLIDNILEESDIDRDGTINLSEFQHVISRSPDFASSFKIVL

Compound | Potency
COC(=O)C1(Cc2ccc(O)cc2)OC(=O)C(OC)=C1c1ccc(O)cc1 (configuration not stated) | inactive
COC1=CC(=O)C[C@@H](C)[C@]12Oc1cc(OC)cc(OC)c1C2=O | inactive
C=C1CCC2C(C)(C)CC(=O)CC2(C)C1CCC(C)CCOC(C)=O (configuration not stated) | inactive
CC[C@H]1OC(=O)[C@H](C)[C@@H](O[C@H]2C[C@@](C)(OC)[C@@H](O)[C@H](C)O2)[C@H](C)[C@@H](O[C@@H]2O[C@H](C)C[C@H](N(C)C)[C@H]2O)[C@@](C)(O)C[C@@H](C)[C@@H]2N[C@@H](COCCOC)OC([C@H]2C)[C@]1(C)O | inactive
C[C@]1(O)CC[C@@H]2C(C(=O)O)=CO[C@@H](O[C@@H]3O[C@H](COC(=O)c4ccc(O)cc4)[C@@H](O)[C@H](O)[C@H]3O)[C@@H]21 | inactive
C1CCN2CC3C[C@@H](CN4CCCC[C@@H]34)[C@H]2C1 | inactive
C[C@H]1C[C@H]2[C@@H]3CCC4=CC(=O)C=C[C@]4(C)[C@@]3(F)[C@@H](O)C[C@]2(C)[C@@]1(O)C(=O)COP(=O)(O)O | inactive
NC(=O)[C@H]1CCCCc2c1[nH]c1ccc(Cl)cc21 | inactive
O=C(COc1ccc(Cl)cc1)NC1CCC(NC(=O)COc2ccc(Cl)cc2)CC1 (configuration not stated) | inactive
O=c1ccn([C@@H]2O[C@H](CO)[C@@H](O)[C@H]2O)c(=O)[nH]1 | inactive
O=C1N(CC2CCCCN2)CCN1c1ccccc1 (configuration not stated) | inactive
COc1c(OC2OC(CO)C(O)C(O)C2O)ccc(O)c1C(=O)OCc1ccccc1O[C@@H]1O[C@H](CO)[C@@H](O)[C@H](O)[C@H]1O (some centres not stated) | inactive

— PubChem BioAssay (NCATS)
